Here are results for 23 compounds from PubChem BioAssay (Tox21).

Test [1] is described as follows: qHTS assay to identify small molecule antagonists of the retinoid-related orphan receptor gamma (ROR-gamma) signaling pathway - cell viability counter screen (AID 1159520). Further: nearly all actives have a fitted effect of over 50% in size. Further: potency means the concentration at half of the fitted maximal effect. On activity, negative = cytotoxicity: on the % scale 0 is the no-effect control and ±100 the full control effect. An outline of the steps: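 Cytotoxicity was read from cellular ATP (CellTiter-Glo luminescence) after 16 hr at 37 C with 1 uM doxycycline induction. The inducer was added 2 hr after compound transfer to Tet-on ROR gamma CHO cells.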
(Quantitative high-throughput screening tests each substance at several concentrations.)

The target in test [2] is Nuclear receptor ROR-gamma (Homo sapiens) (UniProt P51449). Briefly: qHTS assay to identify small molecule antagonists of the retinoid-related orphan receptor gamma (ROR-gamma) signaling pathway (AID 1159521; further: nearly all actives have a fitted effect of over 50% in size; further: potency means the concentration at half of the fitted maximal effect;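 on activity change, negative = inhibition: CHO cells with doxycycline inducible ROR-gamma driving an RORE luciferase reporter; top concentration of the series differs between compounds; on the % scale 0 is the no-effect control and ±100 the full control effect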). Put shortly: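 Decreased RORE-driven luciferase luminescence indicates antagonism. Tet-on RORγ CHO cells received compound, then 1 uM final doxycycline 2 h later; signal read after 16 h incubation.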

Test [3] can be described thus: qHTS assay to identify small molecule agonists of the AP-1 signaling pathway - cell viability counter screen (AID 1159525; calls by dose curve; further: nearly all actives have a fitted effect of over 55% in size). Put shortly: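 Intracellular ATP by Cell Titer Glo luminescence (30 min, RT) in the same ME-180 AP-1-bla wells after the 5 h compound exposure at 37 °C. Normalised to tetra n-octyl ammonium bromide and DMSO controls.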
The nature of test [4]: qHTS assay to identify small molecule agonists of the AP-1 signaling pathway (AID 1159526; calls by dose curve; further: on the % scale 0 is the no-effect control and ±100 the full control effect).
Test [5] addresses Retinoic acid receptor RXR-alpha (Homo sapiens) (UniProt P19793). The test is described as follows: qHTS assay to identify small molecule agonists of the RXR signaling pathway (AID 1159527; calls by dose curve; further: on the % scale 0 is the no-effect control and ±100 the full control effect; nearly all actives have a fitted effect of over 35% in size). An outline of the steps: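 16 hr incubation of compound-treated RXR-alpha-UAS-bla HEK 293T cells (2% charcoal-stripped FBS, 37 C) preceded a 2 hr room-temperature LiveBLAzer FRET substrate step and blue/green fluorescence measurement.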

A short description of test [6]: qHTS assay to identify small molecule agonists of the RXR signaling pathway - cell viability counter screen (AID 1159529).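 Further: HEK 293T cells carrying an RXR-alpha UAS beta-lactamase reporter; series mostly up to about 77 µM; on the % scale 0 is the no-effect control and ±100 the full control effect; nearly all actives have a fitted effect of over 50% in size.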 An outline of the steps: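 In this parallel viability measure, GeneBLAzer RXR-alpha HEK 293T cells (2% charcoal-stripped FBS) were given a 5 hr preincubation, treated with compounds 16 hr at 37 C, and read by CellTiter-Glo luminescence.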
Test [7] can be described thus: qHTS assay to identify small molecule agonists of the vitamin D receptor (VDR) signaling pathway - cell viability counter screen (AID 743224). Further: potency means the concentration at half of the fitted maximal effect; nearly all actives have a fitted effect of over 50% in size. Put shortly: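 CellTiter-Glo viability readout on VDR-bla cells, measured after 16 h of compound treatment at 37C in the same wells.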
The nature of test [8]: qHTS assay to identify small molecule antagonists of the vitamin D receptor (VDR) signaling pathway - cell viability counter screen (AID 743225). Put shortly:
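Parallel cytotoxicity test: VDR-UAS-bla HEK 293T, 3 nM (final) 1-alpha,25-dihydroxyvitamin D3 with test compound, 16 h, 37C. Endpoint is CellTiter-Glo luminescence in the same wells.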

Values joined by “and” are separate entries in the source; they are usually repeats but may differ in a detail not shown here. Identical values can stand only once. Inconclusive results are not listed. The source holds several records for some structures; these can differ, active in one and inactive in another. Active and inactive are the calls of the source. Unless noted, the call rests on the fitted dose curve; in most records, active means well fitted curve in the direction sought with a large enough effect in the repeat runs; inconclusive means weak or mixed curves; inactive means no such curve, though single readings can be large; an effect the other way counts as inactive or inconclusive.

Retinoic acid receptor RXR-alpha (Homo sapiens), sequence (P19793 whole entry, looked up): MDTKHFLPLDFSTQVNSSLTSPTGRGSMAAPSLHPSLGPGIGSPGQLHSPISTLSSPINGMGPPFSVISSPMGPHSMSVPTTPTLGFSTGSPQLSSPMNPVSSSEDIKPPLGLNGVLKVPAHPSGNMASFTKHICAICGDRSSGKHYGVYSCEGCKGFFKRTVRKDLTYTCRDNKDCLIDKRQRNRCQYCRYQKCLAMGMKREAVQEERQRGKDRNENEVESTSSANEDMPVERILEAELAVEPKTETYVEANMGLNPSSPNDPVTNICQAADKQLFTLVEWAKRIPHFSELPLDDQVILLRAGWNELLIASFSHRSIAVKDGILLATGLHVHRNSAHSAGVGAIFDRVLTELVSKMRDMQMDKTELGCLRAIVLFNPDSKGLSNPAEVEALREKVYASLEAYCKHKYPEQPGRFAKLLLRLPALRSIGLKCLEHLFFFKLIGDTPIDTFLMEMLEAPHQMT

Take `O=S(O)O`: the activity, negative = cytotoxicity in test [1] is 14% [at 19 µM] (inactive). For the same compound, the activity change, negative = inhibition in test [2] is 7.25% [at 19 µM] (inactive). The viability change, negative = cytotoxic in test [3] was 5.55% [at 15.8 µM] (inactive). Also, the figures for the activation in test [4] and in test [5] were 2.22% [at 15.8 µM] (inactive) and -2.24% [at 15.8 µM] (inactive), respectively. Also, the activity change, negative = cytotoxicity in test [6] was -0.924% [at 15.8 µM] (inactive).

On to `CCC(C)C(=O)OC` (centres undefined), for which the Potency result in test [1], in test [2], in test [3], in test [4], in test [5] and in test [6] was “inactive” throughout.

Consider `CS(C)(=O)=O`, for which the Potency entry in test [1], in test [2], in test [3], in test [4], in test [5] and in test [6] was “inactive” in each case.

Regarding `CCOB(OCC)OCC`, the Potency entry in test [1], in test [2], in test [3], in test [4], in test [5] and in test [6] was “inactive” throughout.

`CCc1cccc(CC)c1N(COC)C(=O)CS(=O)(=O)O`: the Potency result in test [1], in test [2], in test [3], in test [4], in test [5] and in test [6] was “inactive” throughout.

For the compound `CCCC(O)C(O)CO` (centres undefined), the Potency entry in test [1], in test [2], in test [3], in test [4], in test [5] and in test [6] was “inactive” throughout.

With `O=C1OC(=O)c2ccc3c4c(ccc1c24)C(=O)OC3=O`, the Potency result in test [1], in test [2], in test [3], in test [4], in test [5] and in test [6] was “inactive” throughout.

For `CCCCCCCC(=O)OCC`, the Potency result in test [1], in test [2], in test [3], in test [4], in test [5] and in test [6] was “inactive” each time.

Consider `CC(C)C(=O)OCc1ccccc1`, for which the Potency result in test [1], in test [2], in test [3], in test [4], in test [5] and in test [6] was “inactive” in each case.

Take `CC(C)c1ccccc1N`: the Potency result in test [1], in test [2], in test [3], in test [4], in test [5] and in test [6] was “inactive” in each case.

Consider `Cc1ccc(O)cn1`, for which the Potency result in test [1], in test [2], in test [3], in test [4], in test [5] and in test [6] was “inactive” in each case.

`CCOC(=O)CN`: the Potency result in test [1], in test [2], in test [3], in test [4] and in test [6] was “inactive” in each case.

For the compound `C[C@H]1O[C@@H](O[C@H]2[C@@H](O)C[C@H](O[C@H]3[C@@H](O)C[C@H](O[C@H]4CC[C@@]5(C)[C@H](CC[C@@H]6[C@@H]5C[C@@H](O)[C@]5(C)[C@@H](C7=CC(=O)OC7)CC[C@]65O)C4)O[C@@H]3C)O[C@@H]2C)C[C@H](O)[C@@H]1O`, the Potency in test [7] is 17.4 nM (active); in test [8] it was 21.9 nM (active) and 13.6 nM (active); in test [1], 30.7 µM (active) and inactive; in test [2] it was 4.33 µM (active) and 8.54 µM (active). For the same compound, in test [4], the Potency result was “inactive”.

Take `CO[Si](CCC1CCC2OC2C1)(OC)OC` (centres undefined): the Potency result in test [1], in test [2], in test [3], in test [4] and in test [6] was “inactive” throughout.

With `Cc1cc(C)c(C=O)c(C)c1`, the Potency result in test [1], in test [2], in test [3], in test [4] and in test [6] was “inactive” each time.

`C=CC/C=C/C/C=C/C/C=C/C`: the Potency result in test [1], in test [2], in test [3], in test [4] and in test [6] was “inactive” throughout.

On to `CC(C)CCOCCC(C)C`, for which the Potency result in test [1], in test [2], in test [3], in test [4] and in test [6] was “inactive” each time.

As for `CC(C)=CC1CC(C)CCO1` (centres undefined), the Potency result in test [1], in test [2], in test [3], in test [4], in test [5] and in test [6] was “inactive” in each case.

Take `CO[Si](CCCNCCNCCN)(OC)OC`: the Potency result in test [1], in test [2], in test [3], in test [4], in test [5] and in test [6] was “inactive” each time.

`C=CC(=C)CC/C=C(\C)CCC=C(C)C`: the activity, negative = cytotoxicity in test [1] is 3.07% [at 19 µM] (inactive). Also, the activity change, negative = inhibition in test [2] was 0.326% [at 19 µM] (inactive). Moreover, in test [3], the viability change, negative = cytotoxic was 2.62% [at 15.8 µM] (inactive). Further, the activation in test [4] is -1.16% [at 15.8 µM] (inactive). Besides, the activity change, negative = cytotoxicity in test [6] is -8.98% [at 15.8 µM] (inactive).

Turning to `CCCCCCCCC(C)=O`, the Potency entry in test [1], in test [2], in test [3], in test [4] and in test [6] was “inactive” in each case.

Turning to `Cc1cnccn1`, the Potency entry in test [1], in test [2], in test [3], in test [4] and in test [6] was “inactive” throughout.

`COc1cccc(O)c1`: the Potency entry in test [1], in test [2], in test [3], in test [4], in test [5] and in test [6] was “inactive” each time.
